Key:
Assay in all cases: PBM binding z-score (relative to random genomic background probes); higher = stronger binding; sequences stand for … in GC…GCGATTGACAGCGTAGAATGAAGG
[1] = tested on: RARb homodimer (NR concentration 270 nM)
In short: (§1)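 On custom Agilent 4×180K arrays, double-stranded probes with 34-nt variable regions carried direct-repeat seeds, single-nucleotide variants, half-site ablations or random human genomic background. Ligand-free nuclear receptor dimers were applied for 1 h, and binding was read with antibodies against each partner (one per run). Binding z-scores come from regression-normalized fluorescence, with the random background probes as reference.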

[2] = tested on: RARg:RXRa (NR concentration 270 nM, RXRa partner concentration 90 nM)
In short: as §1

[3] = tested on: RARg homodimer (NR concentration 270 nM)
In short: as §1

[4] = tested on: RXRa DBDmut IVT, anti-RXR (DBD mutation: RXRa K156A/R161A, NR concentration 90 nM)
In short: as §1

[5] = tested on: RXRa homodimer (NR concentration 180 nM)
In short: as §1

[6] = tested on: THRa:RXRa (NR concentration 90 nM, RXRa partner concentration 90 nM)
In short: as §1

[7] = tested on: THRa homodimer (NR concentration 90 nM)
In short: as §1

[8] = tested on: VDR homodimer (NR concentration 270 nM)
In short: as §1

Sequence	PBM binding z-score [1]	PBM binding z-score [2]	PBM binding z-score [3]	PBM binding z-score [4]	PBM binding z-score [5]	PBM binding z-score [6]	PBM binding z-score [7]	PBM binding z-score [8]
TCGAGTAGGTTAGCGGCATTCAGAATGGCGTCGA	-0.725	-0.482	-0.458	-0.267	0.000996	-0.647	-0.985	-0.691
AATACAGGGTCAATAGGCCAGAGTAGGTACGAAT	3.5	5.29	4.37	2.4	4.89	3.03	0.474	2.13
ACAGACAGGTGATAAAGGTAACTCAGGCTATCAT	0.459	0.384	0.498	-0.109	0.225	1.15	-0.0543	-0.632
ACTTACGGGTCAACGAGGTTATAGCCCGCGTATA	3.68	5.54	4.99	2.37	6.11	3.97	1.14	3.48
CGAACTAGGTCAGAAAAGGACAGTGAAGGATGAT	2.62	2.78	3.84	0.166	0.978	3.91	0.0421	-0.122
TTACCAAGGTGAAAGGTCGTTTATGCACGCCTTG	2.24	3.89	1.62	1.14	5.38	3.17	0.854	2.03
TCTAGCAGGCCAGAGGGTCTCTCAAGAGGTACGG	-0.406	-0.564	-0.595	-0.155	-0.223	-1.48	-0.98	-0.83
TCTAGTTGGTCAAAGGTCACACACTCGAAATGCG	5.02	7.09	6.36	2.05	7.71	4.06	1.95	2.94
CGTCCAATGTCAATGCTAGGTCAGTGAAAGCATT	2.73	3.07	1.98	0.448	0.676	2.23	0.915	0.181
CCTACTGGGCCAAAAAGGTTATTGATGCCGATAA	1.36	0.788	0.644	-0.387	1.03	0.617	-0.462	0.00157
ATATGTAGGTTAAATCCGGGTCATTCAGGCTATG	3.23	4.91	2.25	1.1	3.3	4.46	2.71	2.5
TAGCCTAGGTCATTCAGGGGCCGGTATAGAAAGC	2.86	5.32	4.21	1.88	3.01	3.42	0.635	1.53
TCGAGTAGGTTACCAATGGGGAATTCAGCTTTCT	-0.273	0.258	-0.0594	0.599	0.509	-0.0396	-1.08	-0.782
CGAACTAGGTCATTGACAGGACAGCGAATAGTAA	2.86	4.65	4.4	2.19	2.44	2.9	0.784	1.31
CCTACCGGGCCATTCAGAGGTCATTGATCATATG	4.14	4.98	3.36	0.918	3.86	3.65	1.73	4.05
CCTGCTAGGTCATGGTCTGCTAATCTACAGTATG	2.97	3.73	4.43	2.02	2.66	3.17	1.35	0.439
AGAACGAGGGCACGCTGAGTTGATAGTAGAGTAG	1.25	1.99	2.41	2.07	1.34	1.9	0.0891	1.95
ATCTCTAGGTAAGACTCAGTTCGGTGAAGAACGC	0.505	0.0648	0.192	0.349	-0.00788	0.483	0.697	0.648
CCTAGCAGGCCAAACTGGGTCACTCAAGGCTTGA	2.17	1.16	1.51	0.301	0.807	3.68	0.159	-0.107

Sequence	PBM binding z-score [1]	PBM binding z-score [2]	PBM binding z-score [3]	PBM binding z-score [4]	PBM binding z-score [5]	PBM binding z-score [6]	PBM binding z-score [7]	PBM binding z-score [8]
CCTACTGGGCCATAAAGGTCATTGATGCCGATAA	4.17	4.52	3.88	0.623	4.73	3.05	0.441	2.92
GCTCGGAGGACAAGGTCGGAGCTTTGTCCGTAGA	0.998	0.842	1.11	-0.395	0.103	1.37	0.277	-0.608
GCGACTGGGGCGTCAGCAGGTTACCATAACTTAA	0.457	0.162	-0.368	-0.119	0.154	0.661	-0.199	-0.488
TCTGTTAGTTGATTAGGGCAACCGAAACAGCGGA	0.861	0.9	0.978	0.605	0.318	0.839	0.442	0.324
ATCTTTAGGTAAGACTCAGTTCAGTGAAGAACGC	0.715	0.526	0.533	0.843	0.131	1.28	0.881	1.44
GCGACTGGGGCAAAGCAGGTTGCCATAAGGTTGG	0.156	0.0303	0.101	-0.48	-0.0833	1.59	-0.471	-0.513
CGTCCAAGGTCAGCAGGTCGGTGAAAGCGACGTG	4.14	5.49	6.04	2.37	4.37	3.57	1.92	1.3
CAAACTAGGTCACCAGAAGGTCAAAGTCCGCATG	5.5	8.08	7.22	2.32	6.38	4.35	2.59	3.71
CCGACTGGGGCAGAAAGTTTACCATACCATCCGG	0.899	-0.0805	0.478	-0.44	-0.178	-0.72	-0.708	0.157
ATATGTAGGTTAGCTGGGGGCATTCAGACTAGGC	2.15	2.32	2.43	1.71	1.67	4.62	1.84	2.94
ATCGAAAGGTCGTGAGGTGAGTATCCAGAAAGGC	2.99	4.59	3.92	1.15	5.24	3.28	1.55	0.852
TCTCGGAGGACACGAAGGTGAGAGCTTTCCAGAG	1.24	0.731	1.55	0.225	0.152	1.48	0.357	-0.501
TTACCAAGGTGGAAGGTCGTTGATGCACGCCTTG	0.907	0.595	0.158	-0.443	1.43	0.674	-0.0203	0.895
TTACCAAGCTGAAGGTCGTTGATCCCTCTGTAGA	0.756	0.152	-0.231	-0.269	1.13	0.571	-0.583	0.305
CCTATTAGTTGACCATAAGGGCAACCAAAGCTCG	2.24	1.55	1.14	0.788	0.828	2.02	1.47	0.747
CGTCCAAGGTCAGCAGGTCAGCGAAAGCGACGTG	5.14	6.69	7.16	2.52	5.67	4.07	2.74	1.83
AGTCAAAGTTCAGGACGAGGGAACGTAAAGCACG	2.88	4.2	4.74	3.07	2.87	2.44	0.19	1.74
AGAATAAGGTTATTAAGATCAGGGAATTGCGGTC	1.1	1.39	1.13	1.47	1.58	2.42	0.933	0.967
